Compound activity: PubChem, National Center for Advancing Translational Sciences (NCATS)
JMJD2A Tudor inh = JMJD2A Tudor domain (human) inhibition; O75164; AlphaScreen JMJD2A-Tudor / H3K4me3 peptide binding; Potency, µM (series often up to 114 µM), for inactives: at the top dose activity change, negative = inhibition, hits mostly inhibitors; actives 4.4% (n = 390,000); AID 504339; note: % is set by controls: 0 for no effect and ±100 for the full control effect; nearly all actives have a fitted effect of over 50% in size
Sfp inh = inhibitors of Bacillus subtilis Sfp phosphopantetheinyl transferase. Potency, µM, for the others: largest response in the series, negative = inhibition, hits mostly inhibitors. actives 3.5% (n = 310,000). Q9F4F7. Biochemical Sfp PPTase activity, qHTS. AID 1490;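 note: the enzyme is Sfp with the accession as filed and its product quenches rhodamine fluorescence; 0% = enzyme reaction without inhibitor and -100% = no enzyme wells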
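Fluorescence-quenching assay: 15 nM Sfp-PPTase preincubated 15 min at room temperature with compound, then 5 uM rhodamine-CoA and 12.5 uM BHQ-2-labelled YbbR peptide added. Fluorescence (ex 525/em 598 nm) read at start and after 30 min; difference gives rate.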
HP1b binding inh = inhibitors of HP1-beta chromodomain binding to methylated histone tails; P83916; AlphaScreen HP1-beta / biotin-H3K9me3 peptide binding; Potency, µM (series often up to 114 µM), without a hit: top-dose activity change, negative = inhibition, actives largely listed as inhibitors; actives 0.56% (n = 390,000); AID 540317; note: nearly all actives have a fitted effect of over 70% in size
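AlphaScreen: HP1-beta (50 nM) preformed 30 min with biotin-H3(1-18)K9me3 peptide (50 nM) in PBS pH 7.4, 0.01% Tween-20. Compound added for 30 min at RT, then streptavidin donor/nickel chelate acceptor beads (10 ug/mL) for 30 min.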
BAZ2B block = inhibitors of human BAZ2B bromodomain; Q9UIF8; AlphaScreen BAZ2B-H3K14Ac peptide displacement; Potency, µM (top dose mostly 114 µM), inactives show at the top dose activity change, negative = inhibition, most hits filed as inhibitors; actives 4.4% (n = 360,000); AID 504333; note: % is set by controls: 0 for no effect and ±100 for the full control effect; nearly all actives have a fitted effect of over 60% in size
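AlphaScreen displacement: compounds (up to 110uM) incubated 30 min at room temperature with a preformed 50 nM BAZ2B/50 nM biotinylated H3K14Ac peptide complex in PBS pH 7.4 with Tween-20. Donor and acceptor beads at 10 ug/mL final added, 20 min light-protected before reading.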
G9a inh = blocks human histone lysine methyltransferase G9a; Potency, µM (series often up to 102 µM), for inactives: at the highest dose activity, negative = inhibition, actives largely listed as inhibitors; actives 8.8% (n = 350,000); Q96KQ7; G9a H3K9 monomethylation, AlphaScreen, 2 h; note: % is set by controls: 0 for no effect and ±100 for the full control effect; nearly all actives have a fitted effect of over 75% in size
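Chemiluminescent proximity detection of H3K9 monomethylation, read after 10 min bead incubation in the dark. Reaction: 20 nM G9a, 500 nM biotin-H3K9 peptide, 20 uM SAM cofactor, 2 h, room temperature, following 15 min enzyme-compound preincubation.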
PLK1 PBD inh = PLK1 (human) polo-box domain binding inhibition | P53350 | Plk1 PBD binding of FITC phosphopeptide, fluorescence polarization | Potency, µM, without a hit: max response, negative = inhibition, hits mostly inhibitors | actives 2.8% (n = 360,000) | AID 720504; note: series mostly up to about 57 µM; % is set by controls: 0 for no effect and ±100 for the full control effect; nearly all actives have a fitted effect of over 65% in size
Target sequence (P53350 whole entry, looked up, the tested form may be a part): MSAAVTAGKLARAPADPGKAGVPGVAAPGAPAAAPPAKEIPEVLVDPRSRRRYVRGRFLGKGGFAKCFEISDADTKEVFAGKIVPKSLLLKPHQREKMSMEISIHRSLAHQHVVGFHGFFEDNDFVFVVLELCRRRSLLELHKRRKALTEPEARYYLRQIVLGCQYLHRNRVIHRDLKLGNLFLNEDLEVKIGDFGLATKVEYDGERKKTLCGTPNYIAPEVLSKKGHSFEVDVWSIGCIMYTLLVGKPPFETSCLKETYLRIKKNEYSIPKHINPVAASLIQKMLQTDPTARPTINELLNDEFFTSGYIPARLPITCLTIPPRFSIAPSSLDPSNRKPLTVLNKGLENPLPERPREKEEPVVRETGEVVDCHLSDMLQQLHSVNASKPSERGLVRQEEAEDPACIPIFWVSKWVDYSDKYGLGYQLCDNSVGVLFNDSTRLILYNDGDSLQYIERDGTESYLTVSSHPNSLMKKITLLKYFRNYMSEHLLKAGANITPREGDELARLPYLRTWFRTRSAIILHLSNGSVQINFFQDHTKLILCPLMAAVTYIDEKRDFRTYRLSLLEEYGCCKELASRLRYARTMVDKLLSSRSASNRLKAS
An asterisk follows results filed as active; ? = inconclusive; / = no result shown; ! = a repeat was not active; [ ] = another dose, or the depositor's remark. Sampled rows, rich in hits. Any-hit rate of the full collection: about 12%. Calls come from the whole dose curve; as a rule, active = well fitted curve in the direction sought with a large enough effect; inconclusive = small, poorly fitted or top-dose-only effect, or another doubt; inactive = no such curve, though single readings can be large; an effect the other way counts as inactive or inconclusive. Potency is the fitted concentration of half-maximal effect.

SMILES	JMJD2A Tudor inh	Sfp inh	HP1b binding inh	BAZ2B block	G9a inh	PLK1 PBD inh
CCOc1ccccc1NC(=O)COC(=O)c1nc2nccc(C)n2n1	-4%	/	9%[57 µM]	/	/	-3%
CN(C)c1ccc(NC(=O)c2ccc(N3CCOCC3)nc2)cc1	?	?	-14%	?	7.9µM*	-15%
Brc1ccc(Nc2nc(-c3cccnc3)cs2)cc1	-22%	45µM*	31%	-15%	32µM*	-9%
O=S(=O)(O)c1cccc2cccnc12	?	/	23%	/	/	/
CC(C)c1ncc(CO)n1Cc1c(Cl)cccc1Cl	/	/	/	/	/	4%
Cc1ccc(NS(=O)(=O)c2ccc(OCC(=O)NCc3ccco3)cc2)cc1	-35%	10%	-11%	-35%	-2%[12.7 µM]	-10%
COc1cccc(CN2CCNC(=O)C2CC(=O)N2CCCCO2)c1OC (stereo not given)	1%	-24%	52%	0%	71µM*	-2%
C=CCc1ccccc1OCC(O)CN1CCN(C(=O)OCC)CC1 (stereo not given)	-11%	-13%	19%	21%	29%[2.33 µM]	-10%
Cc1cc(S(=O)(=O)N2CCOCC2)ccc1F	79µM*	3%	?	-5%	-2%[59 µM]	30µM*
CCOC(=O)C1=NOC(CNC(=O)c2ccccc2Cl)C1 (stereo not given)	-11%	22%	33%	-9%	20%	-2%
CCc1nc2nc(C)c(NS(=O)(=O)c3ccc(F)cc3)c(=O)n2[nH]1	-3%	10%	-11%	12%	25µM*	-7%
Cc1ccc(CNC(=S)Nc2ccc(NS(=O)(=O)c3ccc(C)cc3)cc2)cc1	1%	6%	44%	-10%	23%	0%
C/[N+]([O-])=C/c1c(OCc2ccccc2)ccc2ccccc12	-6%	10%	26%	-15%	4%	-11%
COC(=O)c1ccc(CN2CCN(CC(C)C)C(CCO)C2)cc1 (stereo not given)	-11%	0%	23%	-7%	/	-1%
CCCCCc1cc(=O)oc2c(C(CCN3CCCC(C)C3)c3ccc4c(c3)OCO4)c(OC)cc(OC)c12 (stereo not given)	?	0%	-7%	32µM*	?	-1%
O=C(CSc1ncc(-c2ccc(F)cc2)n1Cc1ccco1)Nc1ccc2c(c1)OCO2	45µM*	-11%	-56%	11µM*	?	-9%
Clc1ccc2nc(C(Cl)(Cl)Cl)[nH]c2c1	/	/	/	/	/	-14%
COc1ccc(C(=O)c2nc3c(n2O)CCCC3)cc1OC	50µM*	-23%	1%	-27%	?	2%
O=c1[nH]c(SCc2ccccc2)nc2c1sc1ccccc12	-13%[57.1 µM]	2%	56%	-4%	50µM*	?
COc1ccccc1N1CCN(CCCCOc2cccc3ccccc23)CC1	?	-18%	-19%	35µM*	45µM*	4%
O=C(COC(=O)Cc1ccc(Cl)cc1)NC1CCCC1	-5%	/	38%	-1%	8%[12.7 µM]	5%
Cc1ccc(C)c(N2CCN(C(=O)C(C)n3nc(C)c4sc5ccccc5c4c3=O)CC2)c1 (stereo not given)	?	/	38%	?	-27%[59 µM]	/
Nc1nnc(Cc2cccc(Br)c2)s1	-3%	13%	13%	-20%	-1%	-11%
N#Cc1c(NC(=O)CSc2nc3c(c(C(F)(F)F)n2)CCc2ccccc2-3)sc2c1CCCC2	-14%	-20%	-9%	9%	11µM*	?
CCOc1ccccc1N(CC(=O)N1CCCC1)S(C)(=O)=O	-3%	3%	22%	7%	11%[0.501 µM]	6%
CS(=O)(=O)c1nc(-c2ccccc2)cc(C(F)(F)F)n1	-11%	-7%	42%	-2%	?	24µM*
